# Key:
# Experiment in all cases: DAPPL (digital affinity profiling via proximity ligation, sequencing); 10 mM Tris-HCl pH 7.5, 50 mM NaCl, 1 mM DTT, 4% glycerol, room temperature, 30 min; GST-TFs on glutathione beads, 16-mer random dsDNA library, 0.1% formaldehyde crosslink after washing; high values mean tight binding
# Details in all cases: protein: recombinant; tags: N-terminal GST; dsDNA, one strand shown
# ELK1 = biological target: T1, ELK1 (Homo sapiens, UniProt P19419 1-428)
# T1 sequence: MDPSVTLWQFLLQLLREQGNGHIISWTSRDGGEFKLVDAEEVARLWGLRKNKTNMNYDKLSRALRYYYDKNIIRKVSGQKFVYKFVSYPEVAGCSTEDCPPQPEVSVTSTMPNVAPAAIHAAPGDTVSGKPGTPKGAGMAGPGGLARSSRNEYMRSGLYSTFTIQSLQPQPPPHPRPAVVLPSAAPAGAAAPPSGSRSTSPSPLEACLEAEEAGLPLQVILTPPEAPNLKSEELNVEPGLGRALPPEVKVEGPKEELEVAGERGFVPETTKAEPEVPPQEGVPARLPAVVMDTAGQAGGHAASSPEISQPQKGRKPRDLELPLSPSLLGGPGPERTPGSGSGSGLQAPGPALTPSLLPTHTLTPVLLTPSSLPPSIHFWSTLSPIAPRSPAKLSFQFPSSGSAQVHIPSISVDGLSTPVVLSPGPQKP
# Method in brief: (§1)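 Human transcription factors were made in yeast as GST fusions, captured on glutathione beads and barcoded with DNA. With a tag-only sample included, the pool was incubated with 200 nmole of a random double-stranded 16-mer DNA library in Tris/NaCl/DTT/glycerol buffer at room temperature for 30 min, then crosslinked with 0.1% formaldehyde after washing, ligated by proximity, amplified and sequenced. For binding signal, each hexamer's read frequency for a factor is divided by its frequency for the tag-only sample.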
# ERG = biological target: T2, ERG (Homo sapiens, UniProt P11308 1-479)
# T2 sequence: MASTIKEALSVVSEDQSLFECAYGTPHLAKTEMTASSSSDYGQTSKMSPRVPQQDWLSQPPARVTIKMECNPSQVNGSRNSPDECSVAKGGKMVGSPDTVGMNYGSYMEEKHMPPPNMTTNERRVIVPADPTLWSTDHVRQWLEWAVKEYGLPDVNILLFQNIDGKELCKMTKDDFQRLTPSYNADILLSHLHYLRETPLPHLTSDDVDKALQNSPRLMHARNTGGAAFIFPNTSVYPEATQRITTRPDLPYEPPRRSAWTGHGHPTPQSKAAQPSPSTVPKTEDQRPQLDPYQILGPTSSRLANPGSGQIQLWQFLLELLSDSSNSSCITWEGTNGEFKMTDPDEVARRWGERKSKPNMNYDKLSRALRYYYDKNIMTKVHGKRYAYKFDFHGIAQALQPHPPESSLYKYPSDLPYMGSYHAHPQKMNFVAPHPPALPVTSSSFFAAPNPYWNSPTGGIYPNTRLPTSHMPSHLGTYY
# Method in brief: as §1
# EHF = biological target: T3, EHF (Homo sapiens, UniProt Q9NZC4 1-300)
# T3 sequence: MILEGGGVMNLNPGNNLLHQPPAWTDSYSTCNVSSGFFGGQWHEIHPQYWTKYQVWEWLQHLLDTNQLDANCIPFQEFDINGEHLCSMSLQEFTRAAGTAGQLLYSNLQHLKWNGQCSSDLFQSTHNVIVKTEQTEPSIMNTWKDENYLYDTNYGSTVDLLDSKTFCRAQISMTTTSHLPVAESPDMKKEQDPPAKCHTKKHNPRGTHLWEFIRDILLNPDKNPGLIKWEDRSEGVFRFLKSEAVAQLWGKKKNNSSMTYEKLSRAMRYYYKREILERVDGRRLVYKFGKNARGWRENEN
# Method in brief: as §1
# SPIB = SPIB (Homo sapiens, UniProt Q01892 1-262)
# Method in brief: as §1
# ELK3 = biological target: T4, ELK3 (Homo sapiens, UniProt P41970 1-407)
# T4 sequence: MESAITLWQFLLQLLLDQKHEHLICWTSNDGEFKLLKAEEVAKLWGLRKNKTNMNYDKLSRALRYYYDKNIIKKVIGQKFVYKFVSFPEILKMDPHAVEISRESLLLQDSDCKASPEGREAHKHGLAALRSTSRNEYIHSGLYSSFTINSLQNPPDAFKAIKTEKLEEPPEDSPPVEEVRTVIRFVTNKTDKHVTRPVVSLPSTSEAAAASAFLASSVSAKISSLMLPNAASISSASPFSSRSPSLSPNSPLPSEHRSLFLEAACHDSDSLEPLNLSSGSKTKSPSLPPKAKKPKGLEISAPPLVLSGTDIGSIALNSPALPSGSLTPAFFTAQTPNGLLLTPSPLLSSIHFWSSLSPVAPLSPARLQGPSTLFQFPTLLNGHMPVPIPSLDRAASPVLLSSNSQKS
# Method in brief: as §1
# ETV5 = ETV5 (Homo sapiens, UniProt P41161 1-510)
# Method in brief: as §1
# ELF3 = biological target: T5, ELF3 (Homo sapiens, UniProt P78545 1-371)
# T5 sequence: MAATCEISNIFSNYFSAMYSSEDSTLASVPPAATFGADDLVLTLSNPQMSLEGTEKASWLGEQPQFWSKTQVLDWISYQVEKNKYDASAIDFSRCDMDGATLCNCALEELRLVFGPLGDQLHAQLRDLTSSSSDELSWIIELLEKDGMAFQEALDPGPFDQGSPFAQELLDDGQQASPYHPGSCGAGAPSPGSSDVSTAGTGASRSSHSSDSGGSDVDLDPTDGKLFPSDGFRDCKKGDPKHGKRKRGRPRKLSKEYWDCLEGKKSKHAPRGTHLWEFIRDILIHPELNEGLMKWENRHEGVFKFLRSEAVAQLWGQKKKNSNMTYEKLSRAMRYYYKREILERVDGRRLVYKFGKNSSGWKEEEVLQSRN
# Method in brief: as §1
# ETV1 = ETV1 (Homo sapiens, UniProt P50549 1-477)
# Method in brief: as §1
# ETS2 = biological target: T6, ETS2 (Homo sapiens, UniProt P15036 1-469)
# T6 sequence: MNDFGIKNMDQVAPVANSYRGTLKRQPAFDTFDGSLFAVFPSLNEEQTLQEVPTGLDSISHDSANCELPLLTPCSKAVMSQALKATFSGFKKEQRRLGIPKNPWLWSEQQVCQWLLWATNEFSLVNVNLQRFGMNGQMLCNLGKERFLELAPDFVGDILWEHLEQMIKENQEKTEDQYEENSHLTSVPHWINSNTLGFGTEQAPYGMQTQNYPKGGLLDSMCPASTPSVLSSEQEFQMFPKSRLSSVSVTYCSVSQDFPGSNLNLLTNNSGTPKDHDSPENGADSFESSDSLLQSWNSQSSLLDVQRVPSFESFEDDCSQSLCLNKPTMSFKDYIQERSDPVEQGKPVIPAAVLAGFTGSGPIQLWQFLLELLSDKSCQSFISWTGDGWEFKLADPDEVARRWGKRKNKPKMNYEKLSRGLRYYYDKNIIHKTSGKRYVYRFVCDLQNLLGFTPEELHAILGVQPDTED
# Method in brief: as §1
# SPDEF = biological target: T7, SPDEF (Homo sapiens, UniProt O95238 1-335)
# T7 sequence: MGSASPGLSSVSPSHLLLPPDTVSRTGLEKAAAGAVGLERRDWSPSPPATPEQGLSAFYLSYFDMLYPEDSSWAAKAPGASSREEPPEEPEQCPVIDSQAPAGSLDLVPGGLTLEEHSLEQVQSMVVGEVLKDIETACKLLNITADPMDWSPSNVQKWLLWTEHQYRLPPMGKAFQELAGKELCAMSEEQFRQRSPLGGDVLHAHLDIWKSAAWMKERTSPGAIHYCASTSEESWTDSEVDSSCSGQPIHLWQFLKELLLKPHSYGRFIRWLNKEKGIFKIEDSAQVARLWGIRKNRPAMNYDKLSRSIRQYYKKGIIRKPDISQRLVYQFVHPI
# Method in brief: as §1
# ETV7 = biological target: T8, ETV7 (Homo sapiens, UniProt Q9Y603 1-341)
# T8 sequence: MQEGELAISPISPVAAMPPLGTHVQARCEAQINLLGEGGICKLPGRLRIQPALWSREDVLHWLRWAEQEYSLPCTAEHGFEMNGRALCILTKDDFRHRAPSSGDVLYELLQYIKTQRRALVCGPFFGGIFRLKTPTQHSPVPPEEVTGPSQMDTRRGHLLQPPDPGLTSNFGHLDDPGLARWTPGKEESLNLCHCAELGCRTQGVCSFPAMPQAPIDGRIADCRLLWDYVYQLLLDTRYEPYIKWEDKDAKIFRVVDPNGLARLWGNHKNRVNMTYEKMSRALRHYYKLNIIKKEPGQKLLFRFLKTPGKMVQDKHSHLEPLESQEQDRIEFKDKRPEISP
# Method in brief: as §1
# ETV3 = biological target: T9, ETV3 (Homo sapiens, UniProt P41162-2 1-143)
# T9 sequence: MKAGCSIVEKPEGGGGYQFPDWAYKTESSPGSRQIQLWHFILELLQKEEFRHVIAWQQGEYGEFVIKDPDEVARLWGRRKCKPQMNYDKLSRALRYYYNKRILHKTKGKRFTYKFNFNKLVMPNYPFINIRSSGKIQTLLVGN
# Method in brief: as §1
# ETV6 = ETV6 (Homo sapiens, UniProt P41212 1-452)
# Method in brief: as §1
# GABPA = biological target: T10, GABPA (Homo sapiens, UniProt Q06546 1-454)
# T10 sequence: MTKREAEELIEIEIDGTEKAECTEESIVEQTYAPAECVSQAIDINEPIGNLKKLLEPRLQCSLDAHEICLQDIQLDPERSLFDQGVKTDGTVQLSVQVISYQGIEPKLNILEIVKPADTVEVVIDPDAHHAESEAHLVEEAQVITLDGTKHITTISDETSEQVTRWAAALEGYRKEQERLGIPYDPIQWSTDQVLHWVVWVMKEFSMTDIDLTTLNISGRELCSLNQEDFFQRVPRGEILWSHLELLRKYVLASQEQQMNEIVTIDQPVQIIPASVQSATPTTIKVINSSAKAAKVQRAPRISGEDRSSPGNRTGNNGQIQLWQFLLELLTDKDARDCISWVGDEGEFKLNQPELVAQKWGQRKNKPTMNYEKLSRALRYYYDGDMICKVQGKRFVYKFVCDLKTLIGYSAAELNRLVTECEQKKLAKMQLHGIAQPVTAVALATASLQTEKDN
# Method in brief: as §1
# ELF4 = ELF4 (Homo sapiens, UniProt Q99607 1-663)
# Method in brief: as §1
# SPIC = biological target: T11, SPIC (Homo sapiens, UniProt Q8N5J4 1-248)
# T11 sequence: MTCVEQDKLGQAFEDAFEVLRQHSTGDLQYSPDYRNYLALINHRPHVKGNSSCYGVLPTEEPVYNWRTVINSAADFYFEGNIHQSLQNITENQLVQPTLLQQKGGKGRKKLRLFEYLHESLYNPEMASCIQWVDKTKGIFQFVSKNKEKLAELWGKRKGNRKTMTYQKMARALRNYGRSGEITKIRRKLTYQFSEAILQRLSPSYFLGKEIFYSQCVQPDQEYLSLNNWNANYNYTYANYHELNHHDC
# Method in brief: as §1
# ETV3L = biological target: T12, ETV3L (Homo sapiens, UniProt Q6ZN32 1-361)
# T12 sequence: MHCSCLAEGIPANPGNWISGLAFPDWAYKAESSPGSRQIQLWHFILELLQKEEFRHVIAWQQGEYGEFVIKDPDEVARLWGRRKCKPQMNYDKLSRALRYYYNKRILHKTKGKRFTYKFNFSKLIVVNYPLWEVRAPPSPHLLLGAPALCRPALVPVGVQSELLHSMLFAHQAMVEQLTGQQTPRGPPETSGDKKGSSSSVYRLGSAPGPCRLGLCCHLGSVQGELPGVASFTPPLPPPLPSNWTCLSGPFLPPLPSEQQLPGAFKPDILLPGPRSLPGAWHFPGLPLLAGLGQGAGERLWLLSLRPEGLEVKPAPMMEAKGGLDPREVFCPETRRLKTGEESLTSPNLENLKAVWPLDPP
# Method in brief: as §1
# ELF1 = ELF1 (Homo sapiens, UniProt P32519 1-619)
# Method in brief: as §1
# Chain of ETV5 (P41161 whole entry): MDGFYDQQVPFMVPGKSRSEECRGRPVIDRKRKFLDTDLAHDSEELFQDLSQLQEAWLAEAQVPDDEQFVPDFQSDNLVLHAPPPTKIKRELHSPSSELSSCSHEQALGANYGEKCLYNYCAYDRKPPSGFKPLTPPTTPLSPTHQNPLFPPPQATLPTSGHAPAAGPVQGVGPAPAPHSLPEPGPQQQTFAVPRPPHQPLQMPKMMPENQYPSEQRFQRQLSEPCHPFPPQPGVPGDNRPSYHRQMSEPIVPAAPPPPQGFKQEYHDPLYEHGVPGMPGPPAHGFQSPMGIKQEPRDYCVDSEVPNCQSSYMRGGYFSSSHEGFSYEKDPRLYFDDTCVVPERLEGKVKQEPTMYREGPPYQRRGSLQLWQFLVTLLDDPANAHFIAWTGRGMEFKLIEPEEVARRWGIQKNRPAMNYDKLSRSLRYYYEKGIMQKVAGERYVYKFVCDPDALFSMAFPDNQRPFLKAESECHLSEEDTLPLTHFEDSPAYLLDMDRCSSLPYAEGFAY
# Chain of ETV6 (P41212 whole entry): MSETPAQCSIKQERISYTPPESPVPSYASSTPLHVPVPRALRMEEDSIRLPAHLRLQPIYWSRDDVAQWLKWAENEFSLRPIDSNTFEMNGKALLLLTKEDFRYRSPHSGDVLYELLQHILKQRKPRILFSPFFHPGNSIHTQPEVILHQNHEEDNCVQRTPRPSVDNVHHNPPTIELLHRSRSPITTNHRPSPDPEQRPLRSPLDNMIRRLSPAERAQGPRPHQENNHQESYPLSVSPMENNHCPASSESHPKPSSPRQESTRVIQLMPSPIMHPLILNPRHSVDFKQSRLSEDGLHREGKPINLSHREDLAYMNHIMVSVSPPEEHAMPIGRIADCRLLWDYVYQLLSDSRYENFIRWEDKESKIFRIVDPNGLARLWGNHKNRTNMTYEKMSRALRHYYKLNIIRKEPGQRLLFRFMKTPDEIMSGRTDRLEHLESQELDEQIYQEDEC
# Chain of SPIB (Q01892 whole entry): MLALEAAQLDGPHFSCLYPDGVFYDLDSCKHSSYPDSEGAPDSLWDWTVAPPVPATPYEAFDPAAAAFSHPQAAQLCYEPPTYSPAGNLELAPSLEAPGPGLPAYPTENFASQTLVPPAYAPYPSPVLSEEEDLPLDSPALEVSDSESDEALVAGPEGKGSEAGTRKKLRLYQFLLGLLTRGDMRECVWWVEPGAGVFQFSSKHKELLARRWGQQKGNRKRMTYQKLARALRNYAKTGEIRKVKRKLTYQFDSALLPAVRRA
# Chain of ETV1 (P50549 whole entry): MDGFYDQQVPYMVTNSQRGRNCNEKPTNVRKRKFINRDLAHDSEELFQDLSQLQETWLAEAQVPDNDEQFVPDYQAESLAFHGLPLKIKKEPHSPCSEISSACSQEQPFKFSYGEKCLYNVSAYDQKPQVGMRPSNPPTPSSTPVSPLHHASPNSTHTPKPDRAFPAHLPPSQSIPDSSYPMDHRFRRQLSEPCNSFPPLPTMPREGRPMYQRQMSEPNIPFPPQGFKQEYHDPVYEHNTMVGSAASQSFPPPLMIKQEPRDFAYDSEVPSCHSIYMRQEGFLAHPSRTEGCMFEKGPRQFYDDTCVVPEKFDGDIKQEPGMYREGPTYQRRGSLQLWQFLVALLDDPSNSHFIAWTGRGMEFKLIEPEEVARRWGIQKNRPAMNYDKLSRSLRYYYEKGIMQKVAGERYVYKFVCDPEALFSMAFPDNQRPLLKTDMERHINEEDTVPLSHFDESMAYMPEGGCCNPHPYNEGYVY
# Chain of ELF4 (Q99607 whole entry): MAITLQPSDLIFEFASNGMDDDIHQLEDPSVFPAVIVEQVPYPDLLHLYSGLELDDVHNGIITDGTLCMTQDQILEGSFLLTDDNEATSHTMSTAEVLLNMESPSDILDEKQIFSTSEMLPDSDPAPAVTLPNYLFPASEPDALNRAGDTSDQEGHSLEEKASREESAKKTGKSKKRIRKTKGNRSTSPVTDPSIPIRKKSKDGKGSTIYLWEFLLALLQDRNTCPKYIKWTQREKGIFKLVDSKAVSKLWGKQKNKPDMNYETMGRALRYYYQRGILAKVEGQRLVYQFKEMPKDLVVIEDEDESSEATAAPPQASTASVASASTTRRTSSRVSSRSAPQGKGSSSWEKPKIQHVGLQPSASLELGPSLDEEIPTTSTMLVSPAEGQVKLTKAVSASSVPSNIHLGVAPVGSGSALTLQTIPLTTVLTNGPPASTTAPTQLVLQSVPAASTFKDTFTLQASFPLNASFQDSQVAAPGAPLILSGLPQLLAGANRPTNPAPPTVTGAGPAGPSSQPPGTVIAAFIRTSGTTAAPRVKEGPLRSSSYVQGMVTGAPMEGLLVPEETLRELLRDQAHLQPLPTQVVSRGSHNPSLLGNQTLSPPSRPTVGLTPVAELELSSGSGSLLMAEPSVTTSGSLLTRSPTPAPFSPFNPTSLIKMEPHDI
# Chain of ELF1 (P32519 whole entry): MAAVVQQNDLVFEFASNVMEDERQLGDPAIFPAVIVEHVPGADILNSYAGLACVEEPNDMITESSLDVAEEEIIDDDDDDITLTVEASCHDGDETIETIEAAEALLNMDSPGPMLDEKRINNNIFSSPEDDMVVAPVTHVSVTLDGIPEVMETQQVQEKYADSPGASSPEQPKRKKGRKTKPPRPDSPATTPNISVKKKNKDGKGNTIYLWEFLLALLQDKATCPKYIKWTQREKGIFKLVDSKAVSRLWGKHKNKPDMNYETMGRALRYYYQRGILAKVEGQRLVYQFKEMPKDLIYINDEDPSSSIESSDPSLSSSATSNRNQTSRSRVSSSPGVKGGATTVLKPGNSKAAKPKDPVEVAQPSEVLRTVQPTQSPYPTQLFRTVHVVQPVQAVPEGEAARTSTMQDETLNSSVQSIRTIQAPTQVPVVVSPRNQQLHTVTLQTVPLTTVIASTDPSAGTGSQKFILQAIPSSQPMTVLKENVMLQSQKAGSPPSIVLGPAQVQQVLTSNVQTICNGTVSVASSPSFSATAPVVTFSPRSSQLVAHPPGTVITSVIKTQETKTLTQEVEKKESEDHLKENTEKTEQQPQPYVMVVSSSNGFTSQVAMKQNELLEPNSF
sequence,measurement,setting,value
GCCGGA,binding signal,ELK1,"1.17 fold enrichment (6-mer frequency, TF over GST control)"
same,binding signal,ERG,"1.27 fold enrichment (6-mer frequency, TF over GST control)"
same,binding signal,EHF,"1.08 fold enrichment (6-mer frequency, TF over GST control)"
same,binding signal,SPIB,"1.01 fold enrichment (6-mer frequency, TF over GST control)"
same,binding signal,ELK3,"1.11 fold enrichment (6-mer frequency, TF over GST control)"
same,binding signal,ETV5,"1.16 fold enrichment (6-mer frequency, TF over GST control)"
same,binding signal,ELF3,"1.05 fold enrichment (6-mer frequency, TF over GST control)"
same,binding signal,ETV1,"1.07 fold enrichment (6-mer frequency, TF over GST control)"
same,binding signal,ETS2,"1.01 fold enrichment (6-mer frequency, TF over GST control)"
same,binding signal,SPDEF,"1.37 fold enrichment (6-mer frequency, TF over GST control)"
same,binding signal,ETV7,"1 fold enrichment (6-mer frequency, TF over GST control)"
same,binding signal,ETV3,"1.1 fold enrichment (6-mer frequency, TF over GST control)"
same,binding signal,ETV6,"1.07 fold enrichment (6-mer frequency, TF over GST control)"
TAGGCC,binding signal,GABPA,"1.02 fold enrichment (6-mer frequency, TF over GST control)"
same,binding signal,ETV5,"1.05 fold enrichment (6-mer frequency, TF over GST control)"
same,binding signal,ELF4,"1.01 fold enrichment (6-mer frequency, TF over GST control)"
same,binding signal,ETV7,"1.03 fold enrichment (6-mer frequency, TF over GST control)"
CGGCAA,binding signal,ETV5,"1.02 fold enrichment (6-mer frequency, TF over GST control)"
same,binding signal,ETV6,"1.02 fold enrichment (6-mer frequency, TF over GST control)"
GCGTAT,binding signal,ELK1,"1.04 fold enrichment (6-mer frequency, TF over GST control)"
same,binding signal,GABPA,"1 fold enrichment (6-mer frequency, TF over GST control)"
same,binding signal,ERG,"1.03 fold enrichment (6-mer frequency, TF over GST control)"
same,binding signal,SPIB,"1.11 fold enrichment (6-mer frequency, TF over GST control)"
same,binding signal,ETV5,"1.05 fold enrichment (6-mer frequency, TF over GST control)"
same,binding signal,SPIC,"1.07 fold enrichment (6-mer frequency, TF over GST control)"
same,binding signal,ELF3,"1.03 fold enrichment (6-mer frequency, TF over GST control)"
same,binding signal,ETV1,"1.05 fold enrichment (6-mer frequency, TF over GST control)"
same,binding signal,ETV3L,"1.02 fold enrichment (6-mer frequency, TF over GST control)"
AACTGT,binding signal,GABPA,"1.01 fold enrichment (6-mer frequency, TF over GST control)"
same,binding signal,ELF1,"1.02 fold enrichment (6-mer frequency, TF over GST control)"
same,binding signal,ELK3,"1.06 fold enrichment (6-mer frequency, TF over GST control)"
same,binding signal,ETV5,"1 fold enrichment (6-mer frequency, TF over GST control)"
same,binding signal,ELF3,"1.09 fold enrichment (6-mer frequency, TF over GST control)"
same,binding signal,ETV6,"1.04 fold enrichment (6-mer frequency, TF over GST control)"
